Source: PubChem BioAssay
Hits are enriched below; roughly 3.6% of the tested compounds scored in any of these assays.
mHTT CaM bind – inhibitors of human mutant huntingtin-calmodulin interaction; P42858; AlphaScreen His-mHTT/GST-CaM binding, luminescence; inhibition, % at 15 µM; hit rate 3.6% among 190,000;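 further: 0% = both proteins with DMSO and 100% = one protein alone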
Pf apPOL block – Pf-apPOL DNA polymerase inhibition | AID 1794808 | Recombinant Pf-apPOL, molecular beacon fluorescence, 1.5 h | inhibition, % at 10 µM | hit rate 0.25% among 210,000
* marks the source's active call; other numbers are inactive results; nt = no result given. No stated cut-off is given here; in the data, active means inhibition above about 50%; inactive means the rest.

SMILES	mHTT CaM bind	Pf apPOL block
CCOCC(=O)N1CCc2c(c(-c3nc(-c4cccc(F)c4)no3)nn2C)C1	21.2	-2.3
CN(Cc1ccccc1)c1cc2c(c3c1ccn3C)C1CCC2O1 (stereo unspecified)	71.8*	-3.5
Cn1c(=N)n(CC(O)c2ccc(Cl)c(Cl)c2)c2ccccc21 (stereo unspecified)	3.0	-5.4
COc1cc2c(cc1OC)C(COc1ccc(F)cc1)N(C(=O)c1cccc(F)c1)CC2 (stereo unspecified)	76.0*	-1.4
O=C1C=CC(=O)N1c1ccc(-c2nc3ccccc3o2)cc1	53.0*	-1.9
CCN1c2cc(F)ccc2C(=O)NC12CCN(C(=O)c1ccc(F)cc1)CC2	-1.0	1.2
CCN(CC)c1ccc(NC(=O)c2cnccn2)cc1	59.6*	1.6
Cc1cccc(N2CCN(C(=O)CCc3ccccc3)C(C)C2=O)c1C (stereo unspecified)	10.9	-1.6
CCN1CCN(CC(=O)N2N=C(c3ccc(C)c(C)c3)CC2c2cccn2C)CC1 (stereo unspecified)	98.7*	0.8
COc1cccc(Nc2nc(-c3ccc(OC)c(F)c3)cs2)c1	64.2*	-7.3
COc1ccccc1Cc1noc(C2CN(C(=O)C(C)(C)Oc3ccc(Cl)cc3)C2)n1	70.3*	-4.0
O=C(CSc1nncc(=O)[nH]1)Nc1ccc(F)cc1F	-8.2	-4.5
Brc1ccc(OCc2nnc3n2CCCCC3)cc1	-1.0	-0.2
N#CC1=C(N)C(C#N)(C#N)C(c2ccccc2)C2CCCC=C12 (stereo unspecified)	18.0	0.6
COc1ccc(/C=C2\SC(=O)N(CN3CCCC3)C2=O)cc1	26.0	-4.1
c1ccc(C2C3=C(CCCC3)Nc3ncnn32)cc1 (stereo unspecified)	7.0	96.3*
COc1ccc(CNC23CC4CC(CC(C4)C2)C3)cc1	-5.7	-2.1
CCCN1C(=O)C(CC(=O)NCCN(C)C)Sc2ncccc21 (stereo unspecified)	-1.5	-3.2
Clc1ccccc1C1CC(c2ccco2)=Nc2ccccc2S1 (stereo unspecified)	51.0*	-2.0
CCCCSc1nnc2c(n1)OC(/C=C/c1ccco1)Nc1ccccc1-2 (stereo unspecified)	32.0	15.5
FC(F)(F)c1ccc(Cl)c(-c2ccc(C=Nc3ccc(Cl)cc3)o2)c1	nt	-1.9
Cc1oc2ccn(Cc3ccccc3F)c(=O)c2c1C(=O)N1CCCCC1C (stereo unspecified)	1.1	0.6
CCOc1ccc(S(=O)(=O)NCC(C)(O)c2ccco2)cc1C (stereo unspecified)	7.3	-3.9
CC(C)(Oc1ccc(Cl)cc1)C(=O)NCCSc1c[nH]c2ccccc12	99.0*	2.7
O=C(Cc1csc(NC(=O)c2cnccn2)n1)NCCc1c[nH]c2ccccc12	53.3*	-24.4
SMILES	mHTT CaM bind	Pf apPOL block
Cc1ccc2c(Nc3ccc(C)c(F)c3)c(-c3nc(C)no3)cnc2n1	10.6	-2.4
CC(=O)N1CC(=O)NC(=Cc2cccnc2)C1=O	nt	52.4*
O=C(Nc1cccc(F)c1)c1ccc(N2CCC(NCc3ccc(Cl)cc3)C2)nc1 (stereo unspecified)	12.1	3.1
C=CCn1c(=N)n(CCOc2ccccc2Cl)c2ccccc21	6.3	-6.2
Ic1ccc2c(c1)C1C=CCC1C(c1ccncc1)N2 (stereo unspecified)	95.0*	5.8
CCCn1cc(CNC(=O)C2CCCN(c3nnc4c(Cl)cccn34)C2)c(C)n1 (stereo unspecified)	2.2	2.9
C[C@@]12CCC=C[C@H]1[C@H](c1ccc(C(F)(F)F)cc1)N(Cc1ccccc1)C2=O	82.8*	-2.3
O=[N+]([O-])c1cccc(-c2csc(N=Nc3c(O)[nH]c4ccc(Br)cc34)n2)c1	nt	1.4
CCc1ccc(S(=O)(=O)N=C2C=C(Nc3ccc(O)cc3)C(=O)c3ccccc32)cc1	72.0*	-8.7
CSc1scc2c1C(=O)C(=CN(C)C)CC2	nt	93.0*
Cn1cnc2c1CN(CC(=O)NCc1cccc(C(F)(F)F)c1)CC2	68.1*	-6.3
CCN(CC)C(=O)Sc1cccc2cccnc12	1.0	0.2
CC1=NN(c2nc3ccccc3s2)C(=O)C1	93.7*	-6.7
O=C(Nc1ccc(-c2nc3cc(Cl)ccc3o2)cc1)c1ncn[nH]1	82.6*	-179.8
Cc1cccn2c(=O)c3cc(C(=O)NCc4ccccc4)c(=N)n(Cc4ccco4)c3nc12	38.0	12.3
CCc1c(C)c(C#N)c2nc3ccccc3n2c1NCCCN(CC)CC	-2.0	81.9*
CCCN1CCC(=O)N([C@H](CSc2ccc(Br)cc2)CC(C)C)CC1	-5.1	-4.1
CCc1ccc(C2C(C#N)=C(SCC(=O)c3cccc([N+](=O)[O-])c3)NC(C)=C2C(C)=O)cc1 (stereo unspecified)	45.4	-3.4
NC(=O)c1cc2nc(-c3ccc(Br)cc3)cc(C(F)(F)F)n2n1	-2.0	-7.9
COCCn1cc2c3c(cccc31)CN(C(=O)c1ccccn1)CC2	24.3	-5.8
CCOc1ccc(NC(=O)N2CCC3(CC2)Nc2cc(F)ccc2-n2cccc23)cc1	65.5*	1.3
COc1ccccc1-c1noc(C2CCCN2C(=O)Nc2ccc3c(c2)OCCO3)n1 (stereo unspecified)	13.2	-9.4
O=C1/C(=C/c2cc([N+](=O)[O-])cc(Br)c2O)Sc2ccccc21	89.0*	-6.9
N#CSC(CS(=O)(=O)c1ccccc1)c1ccccc1 (stereo unspecified)	-10.4	-7.3
Cc1cccc(S(=O)(=O)N2CCc3c(c(-c4nc(C5CC5)no4)nn3C)C2)c1	11.7	-1.0
SMILES	mHTT CaM bind	Pf apPOL block
O=C(c1ccsc1)N1CCN(c2nnc3c(Cl)cccn23)CC1	32.0	-1.3
CCCCNc1cc(-n2nc(C)cc2C)ncn1	2.5	-8.8
O=C1/C(=C/c2ccc([N+](=O)[O-])cc2)C=C(c2ccccc2)N1c1ccccc1O	24.0	8.0
Cc1ccc(-n2c(SCC(=O)NCc3ccco3)nc3n[nH]c(C)c3c2=N)cc1C	49.0	1.7
CC(C)(CO)NCC(O)Cn1c2ccc(Cl)cc2c2cc(Cl)ccc21 (stereo unspecified)	96.7*	0.0
COc1cc(S(=O)(=O)Nc2ccc3c(c2)OC(C)(C)O3)c(OC)cc1Cl	22.7	-0.6
COc1cccc(N2CCN(c3nc(C(=O)N(C)C)cs3)CC2)c1	16.6	-5.0
CCC1(CC)Cc2ccccc2-c2nc(NCCCO)n(Cc3ccccc3)c(=O)c21	27.0	-4.5
COc1cccc(-c2nc(-c3ccc4ncn(C)c4c3)no2)c1	-8.5	-6.0
O=C(c1cc([N+](=O)[O-])ccc1N1CCCC1)N1CCOCC1	-2.1	-4.3
CC1=NOC(=O)/C1=C/c1ccc(OCc2ccccc2F)c(Cl)c1	2.0	-8.6
Cc1ccc(S(=O)(=O)Nc2ccc3oc(=O)sc3c2)cc1[N+](=O)[O-]	41.0	-4.0
CC(=O)n1c2c(c3ccccc31)OC(N)=C(C#N)C2c1ccc(F)cc1 (stereo unspecified)	5.0	-5.8
Cc1ccc(SC[C@H](c2ccccc2)N2CCN(CCc3ccccc3)CCC2=O)cc1	100.5*	5.7
CCn1c(N2CCC(C(=O)NCc3ccc(OC)cc3)CC2)cc(=O)n(C)c1=O	57.4*	-6.5
CCC1CCc2c(sc(NC(=O)c3cc4ccccc4c(=O)o3)c2C(N)=O)C1 (stereo unspecified)	0.0	-7.5
CSc1ccccc1C(=O)N(CCc1cccs1)Cc1ccco1	-8.2	-9.5
COc1ccc(C)cc1NC(=O)CCC1CCN(c2cc(NC3CC3)ncn2)CC1	39.2	-3.4
